Calls of active or inactive are those of the source. Unless noted, how the calls were made is not given here.
What was measured:
[1] = tested on: XIP peptide (Xip251-270) binding; experiment: XIP fragment 251-270 binding compounds – biochemical, small-molecule microarray, fluorescence 635/667 nm, 0.1 µg/mL protein, primary screen (AID 1182); settings: fluorescent protein binding, 635 nm, higher = more signal, called active from +8 up or from −8 down
[2] = tested on: XIP peptide (Xip251-270); experiment: compounds binding XIP fragment 251-270 – biochemical, small-molecule microarray, fluorescence 635/667 nm, 0.5 µg/mL protein, primary screen (AID 1183); settings: fluorescence 635 nm, higher = more signal
[3] = blood-stage malaria parasite viability loss – strain 3D7, DAPI fluorescence, 100 nL, primary screen (AID 1184);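 further: parasites grown inside human red blood cells in medium with human serum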; settings: P. falciparum 3D7 growth, 3 d, higher = more signal
[4] = molecular target: Homeobox protein Hox-A13 (Mus musculus) (UniProt Q62424); experiment: disruptors of Hoxa13 oligonucleotide interaction – biochemical, fluorescence polarization, labeled oligonucleotide, primary screen (AID 1185); settings: Hoxa13:DNA binding, 15 min, higher = more signal, called active from +8 up or from −8 down
[5] = blockers of DNA damage checkpoint Chk1 activation – imaging, HeLa, hydroxyurea, phospho-Chk1 antibody, percent positive cells, primary screen (AID 1186); settings: hydroxyurea-induced phospho-Chk1 immunofluorescence imaging, higher = more signal
[6] = blockers of DNA damage checkpoint Chk1 activation – imaging, HeLa, hydroxyurea, phospho-Chk1 nuclear intensity, primary screen (AID 1187); settings: hydroxyurea-induced phospho-Chk1 immunofluorescence imaging, higher = more signal

Chain of Homeobox protein Hox-A13 (Mus musculus) (Q62424 whole entry, looked up): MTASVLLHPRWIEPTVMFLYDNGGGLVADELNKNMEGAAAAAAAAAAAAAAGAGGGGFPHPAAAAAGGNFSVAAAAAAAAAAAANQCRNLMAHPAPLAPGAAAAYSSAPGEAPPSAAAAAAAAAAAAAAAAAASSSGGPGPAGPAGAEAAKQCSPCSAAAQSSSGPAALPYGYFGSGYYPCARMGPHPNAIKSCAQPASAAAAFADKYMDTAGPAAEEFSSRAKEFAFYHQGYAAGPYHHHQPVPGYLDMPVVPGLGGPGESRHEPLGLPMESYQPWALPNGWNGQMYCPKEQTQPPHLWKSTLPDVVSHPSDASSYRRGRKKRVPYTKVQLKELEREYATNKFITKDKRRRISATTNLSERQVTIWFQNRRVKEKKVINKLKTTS

SMILES	composite z-score [1]	composite z-score [2]	z-score [3]	z-score [4]	z-score [5]	z-score [6]
C=CCN1C(=O)[C@]2(O[C@H](CCO)[C@@H]([Si](C)(C)c3ccc(OC)cc3)[C@@H]2C)c2cc(N3C(=O)c4cccc5cccc3c45)ccc21	0.966 (inactive)	0.749	-2.74	-3.37 (inactive)	-2.42 (inactive)	-1.91 (inactive)
COc1ccc(C(=O)Nc2ccc(CN3C(=O)[C@@]4(O[C@@H](CCO)[C@H]([Si](C)(C)c5ccc(OC)cc5)[C@H]4C)c4ccccc43)cc2)cc1	0.264 (inactive)	0.758	-2.74	-1.17 (inactive)	-0.0822 (inactive)	-0.0421 (inactive)
C=CCOC(=O)[C@H]1[C@@H]2C(=O)O[C@@H](c3ccccc3)[C@@H](c3ccccc3)N2[C@@H](c2ccc(OCCOC(=O)[C@@H]3C[C@@H]4C(=O)N5CCC[C@H]5C(=O)N4[C@@H]3c3cccc(OCCO)c3)cc2)[C@]12C(=O)Nc1ccccc12	1.48 (inactive)	0.846	-1.71	-0.113 (inactive)	-0.934 (inactive)	-0.0548 (inactive)
O=C1c2ccccc2[C@](Cc2ccccc2I)(C(=O)NC2CC2)[C@H](c2ccc(CO)cc2)N1C1CCCCC1	0.247 (inactive)	0.743	-1.77	-3.63 (inactive)	-0.199 (inactive)	-0.0711 (inactive)
COC(=O)[C@@]1(Cc2ccc(F)cc2)[C@H]2c3cc(C(=O)N4CCCC4)n(Cc4cc(C)n(C)n4)c3C[C@H]2CN1C(=O)c1ccccc1	1.55 (inactive)	0.759	-1.58	-3.99 (inactive)	0.611 (inactive)	0.53 (inactive)
COc1ccc(C(=O)Nc2ccc(CN3C(=O)[C@@]4(O[C@@H](CCn5cc([C@H](O)c6ccccc6)nn5)[C@H]([Si](C)(C)c5ccc(OC)cc5)[C@H]4C)c4ccccc43)cc2)cc1	0.0679 (inactive)	0.216	-2.3	0.568 (inactive)	-0.0665 (inactive)	-0.348 (inactive)
O=C1OCCC/C=C\[C@H]2OC34C=CCN(Cn5nnc6ccccc65)C(=O)[C@H]3N(CCO)C(=O)[C@@H]4C12 (stereo partly drawn)	-0.0143 (inactive)	0.96	-1.18	-4.72 (inactive)	0.0428 (inactive)	0.371 (inactive)
COCC(=C=CC[C@H](O)c1ccccc1OCCO)C[C@H](O)c1cc(Cl)cc(Cl)c1O	0.549 (inactive)	0.736	-0.254	-3.5 (inactive)	1.36 (inactive)	0.764 (inactive)
COc1cc(OC)c(C(O)C2C=CC3C(=O)NC(=O)C3N2Nc2ccc(Cl)cc2Cl)cc1Br (stereo not drawn)	1.11 (inactive)	0.369	-0.0679	-5.65 (inactive)	0.66 (inactive)	0.862 (inactive)
O=C(NCc1ccccc1)[C@@]1(Cc2ccccc2)N=C(c2ccc(OCCCO)cc2)O[C@H]1c1ccccc1	1.46 (inactive)	0.684	-2.39	-1.7 (inactive)	-0.306 (inactive)	0.0631 (inactive)
O=C1O[C@H](c2ccccc2)[C@H](c2ccccc2)N2[C@H]1[C@@H](C(=O)N1CCN(c3ncccn3)CC1)[C@]1(C(=O)Nc3ccc(C#CC4=CCCCC4)cc31)[C@H]2c1ccc(O)cc1	0.28 (inactive)	0.815	-0.953	2.84 (inactive)	-0.329 (inactive)	-0.513 (inactive)
COC(=O)C(CC#Cc1ccc2c(c1)[C@]1(C(=O)N2)[C@H](C(=O)O)[C@H]2C(=O)O[C@H](c3ccccc3)[C@H](c3ccccc3)N2[C@@H]1c1ccc(O)cc1)C(=O)OC	0.12 (inactive)	0.713	0.49	-6.07 (inactive)	-0.287 (inactive)	-0.507 (inactive)
CCCCN1CC=CC23O[C@@H]4C=CCOC(=O)[C@@H]4[C@H]2C(=O)N(CCCCCO)[C@@H]3C1=O (stereo partly drawn)	-0.338 (inactive)	0.0889	-0.198	-3.39 (inactive)	-0.0035 (inactive)	-0.504 (inactive)
COc1ccc(C(O)C2C=CC3C(=O)N(c4ccccc4)C(=O)C3N2Nc2ccccc2F)cc1OCc1ccccc1 (stereo not drawn)	1.26 (inactive)	0.698	-0.193	-0.0495 (inactive)	-0.75 (inactive)	-1.22 (inactive)
[N-]=[N+]=NCc1ccccc1[C@@H]1OC(c2ccc(OCCCO)cc2)=N[C@]1(Cc1ccccc1N=[N+]=[N-])C(=O)N1CCOCC1	0.129 (inactive)	0.706	-2.03	-2.15 (inactive)	0.0823 (inactive)	0.515 (inactive)
O=C1[C@H]2C=C(Br)[C@H](C[C@@H]2OCCCCO)[C@@]12CO2	0.091 (inactive)	0.141	-0.234	-1.71 (inactive)	-0.0513 (inactive)	-0.265 (inactive)
O=C1C2C=CC(C(O)C(c3ccccc3)c3ccccc3)N(n3cnnc3)C2C(=O)N1Cc1ccccc1 (stereo not drawn)	0.23 (inactive)	0.664	-0.528	-3.79 (inactive)	0.414 (inactive)	-0.402 (inactive)

SMILES	composite z-score [1]	composite z-score [2]	z-score [3]	z-score [4]	z-score [5]	z-score [6]
COCCOC(=O)N1C(=O)[C@@]2(c3cc(C#CC4(O)CCCCCC4)ccc31)[C@H](c1ccc(O)cc1)N1[C@H](c3ccccc3)[C@H](c3ccccc3)OC(=O)[C@H]1[C@@H]2C(=O)Nc1nc2ccccc2s1	1.18 (inactive)	0.708	-0.326	-1.3 (inactive)	0.227 (inactive)	0.428 (inactive)
O=C1[C@H]2C=C(Br)[C@H](C[C@@H]2c2ccccc2)[C@@]12CO2	0.122 (inactive)	0.31	-0.391	-1.29 (inactive)	-0.155 (inactive)	-0.0519 (inactive)
COc1ccc([C@H]2OC[C@@H]3CC4(CC=CC4)C(=O)N32)cc1	-0.302 (inactive)	0.345	0.301	-0.0645 (inactive)	0.0257 (inactive)	-0.452 (inactive)
CC(C)C[C@@H]1NC(=O)[C@@H]2C[C@H](C(=O)NCCCCCN)[C@H](c3cccc(OCCO)c3)N2C1=O	0.0825 (inactive)	0.758	-0.0757	-3.34 (inactive)	-0.356 (inactive)	-0.49 (inactive)
CC(C)C[C@@H]1NC(=O)[C@H]2C[C@@H](C(=O)NCCCCCCN)[C@@H](c3ccc(O)cc3)N2C1=O	1.43 (inactive)	0.776	-0.108	-2.64 (inactive)	0.273 (inactive)	-0.265 (inactive)
COCCOC(=O)N1C(=O)[C@@]2(c3cc(C#Cc4ccc(OC)cc4)ccc31)[C@H](C(=O)N1CCCCCCC1)[C@H]1C(=O)O[C@H](c3ccccc3)[C@H](c3ccccc3)N1[C@@H]2c1ccc(OCCO)cc1	2.79 (inactive)	0.635	-2	-15.8 (active)	-0.442 (inactive)	-0.617 (inactive)
O=C(NCC(F)(F)F)[C@@H]1c2ccccc2C(=O)N(C2CCCCC2)[C@H]1c1ccc(CO)cc1	0.0572 (inactive)	0.434	-0.676	-3.32 (inactive)	0.142 (inactive)	-0.156 (inactive)
COCCOC(=O)N1C(=O)[C@@]2(c3cc(C#CC4=CCCCC4)ccc31)[C@H](C(=O)Nc1nc3ccccc3s1)[C@H]1C(=O)O[C@H](c3ccccc3)[C@H](c3ccccc3)N1[C@@H]2c1ccccc1OCCO	0.494 (inactive)	0.698	-2.04	1.67 (inactive)	-0.169 (inactive)	-0.114 (inactive)
C=CCC(OC(C)=O)[C@@H]1[C@@H](N(Cc2ccc(-c3ccccc3)cc2)C(=O)Cc2ccc(F)cc2)c2cc(OCCCO)ccc2N1C(=O)c1ccc(-c2ccccc2)cc1 (stereo partly drawn)	-0.142 (inactive)	0.166	-1.9	-0.778 (inactive)	-0.517 (inactive)	-0.285 (inactive)
C=C(CCCC)C(=O)CC[C@H](OC(C)=O)c1cccc(OCCO)c1	0.162 (inactive)	-0.0976	-1.98	-5.04 (inactive)	-0.0717 (inactive)	-0.148 (inactive)
C#CCN(CC1=CCCCC1)[C@H](c1ccccc1Br)[C@@H](O)Cc1ccccc1	0.0838 (inactive)	-0.43	0.47	-0.843 (inactive)	-0.164 (inactive)	-0.155 (inactive)
COC(=O)C(CC#Cc1ccc2c(c1)[C@]1(C(=O)N2)[C@H](c2ccc(O)cc2)N2[C@H](c3ccccc3)[C@H](c3ccccc3)OC(=O)[C@H]2[C@@H]1C(=O)Nc1nc2ccccc2s1)C(=O)OC	1.09 (inactive)	0.833	-0.591	-0.645 (inactive)	-0.0827 (inactive)	-0.46 (inactive)
CC(C)OC(=O)C=C1C[C@@H](c2ccccc2C(F)(F)F)O[C@@H](c2ccccc2C(F)(F)F)O1	-0.245 (inactive)	-0.277	-1.82	0.189 (inactive)	-0.319 (inactive)	-0.595 (inactive)
O=C1O[C@@H](c2ccccc2)[C@@H](c2ccccc2)N2[C@@H](c3ccc(OCCO)cc3)[C@]3(C(=O)Nc4ccccc43)[C@@H](C(=O)NC[C@H](O)c3ccccc3)[C@H]12	1.29 (inactive)	0.345	0.0884	-5.41 (inactive)	0.167 (inactive)	0.696 (inactive)
COc1cc2c(cc1O)C=[N+](Cc1cccc(OC(F)(F)F)c1)CC2	-0.103 (inactive)	0.0686	-1.94	-3.45 (inactive)	-0.0564 (inactive)	-0.707 (inactive)
COC(=O)c1c(CC[C@@H](CO)NC(=O)N[C@H](Cn2cc(Cc3ccccc3)nn2)C(C)C)oc(C(C)=O)c1C(=O)OC	0.369 (inactive)	-0.0446	-1.99	-0.701 (inactive)	1.02 (inactive)	1.38 (inactive)
